The results in this text go back to PubChem BioAssay (NCATS).

Test [1] in a line: Validation screen for small molecules that induce DNA re-replication in MCF 10A normal breast cells (AID 463097). Note: nearly all actives have a fitted effect of over 60% in size. Note: potency is the fitted concentration of half-maximal effect. An outline of the steps:
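DNA re-replication was detected as a rise in nuclei with elevated Hoechst fluorescence after a 48 hr compound exposure of MCF 10A cells at 37 C.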

Test [2] addresses Ubiquitin carboxyl-terminal hydrolase 2 (Homo sapiens) (UniProt O75604). The test can be described thus: qHTS Validation Assay for Inhibitors of Ubiquitin-specific Protease USP2a Using CHOP2 as the Reporter (AID 463106). The essentials:
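USP2 core (10 nM final) was preincubated with compound 30 min at RT in pH 8.0 Tris/CaCl2/beta-ME/CHAPS buffer. Ub-CHOP2 and reporter substrate (25 nM final each) were then added, with fluorescence (Ex 485/Em 531) read after 60 min. Data were normalized to NEM full inhibition and fitted to concentration-response curves.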

In test [3] the target is Beta-2 adrenergic receptor (Homo sapiens) (UniProt P07550). Briefly: qHTS validation assay of beta-arrestin-biased ligands of beta2-adrenergic receptor (AID 485366). An outline of the steps: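 Arrestin-recruitment (Tango) reporter: ligand-bound beta2-AR recruits beta-arrestin, releasing tTA, which upregulates luciferase. Titrations of up to 46 microM incubated 18 hr at 37 degrees C before luminescent readout.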
Sequence of Beta-2 adrenergic receptor (Homo sapiens) (P07550 whole entry, looked up): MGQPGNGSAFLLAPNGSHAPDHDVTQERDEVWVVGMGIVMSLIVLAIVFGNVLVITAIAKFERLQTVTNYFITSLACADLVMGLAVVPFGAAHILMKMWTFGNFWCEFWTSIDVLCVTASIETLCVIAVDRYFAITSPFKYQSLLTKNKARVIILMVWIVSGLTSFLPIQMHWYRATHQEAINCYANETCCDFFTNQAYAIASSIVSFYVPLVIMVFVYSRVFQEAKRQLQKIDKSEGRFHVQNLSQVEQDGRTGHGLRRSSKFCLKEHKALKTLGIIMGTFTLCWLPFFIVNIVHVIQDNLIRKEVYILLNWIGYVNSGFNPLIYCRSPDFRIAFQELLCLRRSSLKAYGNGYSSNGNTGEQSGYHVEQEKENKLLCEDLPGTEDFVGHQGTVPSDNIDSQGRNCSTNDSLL
Background: Quantitative high-throughput screening tests each substance at several concentrations.

In test [4] the target is ATP-dependent 6-phosphofructokinase (Trypanosoma brucei brucei) (UniProt O15648). Briefly: qHTS Validation Assay to Find Inhibitors of T. brucei phosphofructokinase (AID 485368). Note: potency is the fitted concentration of half-maximal effect. The essentials:
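Steps: substrate mix (0.5 mM F6P, 0.1 mM ATP, MgCl2, TEA pH 8.0); compound; 1.25 nM T. brucei PFK; 45 min RT; ATP depletion 10 min; ADP-to-ATP detection 10 min; luminescence read; curve fitting and classification.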

Test [5] can be described thus: Quantitative high throughput screen for delayed death inhibitors of the malarial parasite plastid, 96 hour incubation (AID 488745). Note: nearly all actives have a fitted effect of over 70% in size. Note: potency is the fitted concentration of half-maximal effect. The essentials:
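P. falciparum carrying an integrated firefly luciferase reporter, grown in erythrocytes (2% hematocrit, 0.1% parasitemia final) in RPMI 1640/0.5% Albumax, was exposed to compound for 96 h (two generations) at 37 C, 5% CO2. Luminescence decrease indicated growth inhibition.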

Test [6] can be described thus: Quantitative high throughput screen for delayed death inhibitors of the malarial parasite plastid, 48 hour incubation (AID 488752). Note: nearly all actives have a fitted effect of over 65% in size. Note: potency is the fitted concentration of half-maximal effect. An outline of the steps:
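Erythrocytes infected with P. falciparum carrying an integrated firefly luciferase reporter (2% hematocrit, 0.1% parasitemia final) were exposed to compounds in RPMI 1640/0.5% Albumax for 48 h at 37 C, 5% CO2. Growth inhibition was scored as reduced luminescence.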

Test [7] can be described thus: Cytometry Cell-Based qHTS for Inhibitors of the mTORC1 Signaling Pathway in MEF cells (AID 2668). Note: potency is the fitted concentration of half-maximal effect. The essentials: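 Pathway inhibition in WT Tsc2-rescued Tsc2-/-, p53-/- MEFs is measured as the Alexa-488 phospho-rpS6 to propidium iodide intensity ratio after 24 hrs of compound at 37 degree Celsius. PI-stained cell number gives viability.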
Test [8] has as its target DNA polymerase III PolC-type (Bacillus subtilis (strain 168)) (UniProt P13267). Briefly: qHTS Validation Assay for the Inhibitors of DNA Replication in Gram-Positive Bacteria (AID 485295).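 Note: reconstituted holoenzyme with PolC plus beta clamp SSB and primase; PicoGreen fluorescence of double-stranded DNA made on primed circular M13 template; series mostly up to about 57 µM.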 An outline of the steps: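 Primed replication of single-stranded M13Gori by a four-protein B. subtilis holoenzyme is measured at room temperature. Double-stranded product is quantified by PicoGreen fluorescence after an EDTA stop; inhibition is scaled between DMSO and EDTA controls.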

Test [9] can be described thus: qHTS Validation Assay to Find Inhibitors of Chronic Active B-Cell Receptor Signaling (AID 485345; active = well fitted curve in the direction sought with a large enough effect in the main read-out, with a control signal flat, not every such curve was filed as active). An outline of the steps: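 TMD8 ABC-DLBCL cells stably carrying doxycycline-inducible IkappaBalpha–green luciferase fusion plus unfused red luciferase; compounds 46 uM to 3 nM, 4 h at 37C with doxycycline. Corrected green/red luminescence ratio normalized to 10 uM MG-132 and basal cell wells; curves fitted.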

In test [10] the target is Tumor susceptibility gene 101 protein (Homo sapiens) (UniProt Q99816). Briefly: qHTS Validation Assay for Iinhibitors of HIV-1 Budding by Blocking the Interaction of PTAP/TSG101 (AID 485342; calls by dose curve). The essentials: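 Fluorescence anisotropy measured PTAP-Tsg101 interaction. Final concentrations were 10 uM protein domain and 50 nM labeled peptide, equilibrated 20 min at room temperature.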
Sequence of Tumor susceptibility gene 101 protein (Homo sapiens) (Q99816 whole entry, looked up, the tested form may be a part): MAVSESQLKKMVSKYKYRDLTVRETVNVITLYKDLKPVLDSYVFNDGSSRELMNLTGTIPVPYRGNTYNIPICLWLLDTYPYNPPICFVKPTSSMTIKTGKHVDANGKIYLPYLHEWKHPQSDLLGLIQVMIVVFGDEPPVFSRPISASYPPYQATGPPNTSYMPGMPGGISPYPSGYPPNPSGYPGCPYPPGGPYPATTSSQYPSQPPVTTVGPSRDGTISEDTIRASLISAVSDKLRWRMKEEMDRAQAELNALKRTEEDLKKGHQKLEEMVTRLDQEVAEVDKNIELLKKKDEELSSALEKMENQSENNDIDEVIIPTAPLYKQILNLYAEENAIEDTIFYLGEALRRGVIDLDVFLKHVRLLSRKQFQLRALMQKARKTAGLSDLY

SMILES strings stand for the structures. Records with an inconclusive call do not appear. Activity calls are given as the source filed them. Unless noted, calls come from the whole dose curve; as a rule, active = well fitted curve in the direction sought with a large enough effect; inconclusive = small, poorly fitted or top-dose-only effect, or another doubt; inactive = no such curve, though single readings can be large; an effect the other way counts as inactive or inconclusive.

Sequence of DNA polymerase III PolC-type (Bacillus subtilis (strain 168)) (P13267 whole entry, looked up): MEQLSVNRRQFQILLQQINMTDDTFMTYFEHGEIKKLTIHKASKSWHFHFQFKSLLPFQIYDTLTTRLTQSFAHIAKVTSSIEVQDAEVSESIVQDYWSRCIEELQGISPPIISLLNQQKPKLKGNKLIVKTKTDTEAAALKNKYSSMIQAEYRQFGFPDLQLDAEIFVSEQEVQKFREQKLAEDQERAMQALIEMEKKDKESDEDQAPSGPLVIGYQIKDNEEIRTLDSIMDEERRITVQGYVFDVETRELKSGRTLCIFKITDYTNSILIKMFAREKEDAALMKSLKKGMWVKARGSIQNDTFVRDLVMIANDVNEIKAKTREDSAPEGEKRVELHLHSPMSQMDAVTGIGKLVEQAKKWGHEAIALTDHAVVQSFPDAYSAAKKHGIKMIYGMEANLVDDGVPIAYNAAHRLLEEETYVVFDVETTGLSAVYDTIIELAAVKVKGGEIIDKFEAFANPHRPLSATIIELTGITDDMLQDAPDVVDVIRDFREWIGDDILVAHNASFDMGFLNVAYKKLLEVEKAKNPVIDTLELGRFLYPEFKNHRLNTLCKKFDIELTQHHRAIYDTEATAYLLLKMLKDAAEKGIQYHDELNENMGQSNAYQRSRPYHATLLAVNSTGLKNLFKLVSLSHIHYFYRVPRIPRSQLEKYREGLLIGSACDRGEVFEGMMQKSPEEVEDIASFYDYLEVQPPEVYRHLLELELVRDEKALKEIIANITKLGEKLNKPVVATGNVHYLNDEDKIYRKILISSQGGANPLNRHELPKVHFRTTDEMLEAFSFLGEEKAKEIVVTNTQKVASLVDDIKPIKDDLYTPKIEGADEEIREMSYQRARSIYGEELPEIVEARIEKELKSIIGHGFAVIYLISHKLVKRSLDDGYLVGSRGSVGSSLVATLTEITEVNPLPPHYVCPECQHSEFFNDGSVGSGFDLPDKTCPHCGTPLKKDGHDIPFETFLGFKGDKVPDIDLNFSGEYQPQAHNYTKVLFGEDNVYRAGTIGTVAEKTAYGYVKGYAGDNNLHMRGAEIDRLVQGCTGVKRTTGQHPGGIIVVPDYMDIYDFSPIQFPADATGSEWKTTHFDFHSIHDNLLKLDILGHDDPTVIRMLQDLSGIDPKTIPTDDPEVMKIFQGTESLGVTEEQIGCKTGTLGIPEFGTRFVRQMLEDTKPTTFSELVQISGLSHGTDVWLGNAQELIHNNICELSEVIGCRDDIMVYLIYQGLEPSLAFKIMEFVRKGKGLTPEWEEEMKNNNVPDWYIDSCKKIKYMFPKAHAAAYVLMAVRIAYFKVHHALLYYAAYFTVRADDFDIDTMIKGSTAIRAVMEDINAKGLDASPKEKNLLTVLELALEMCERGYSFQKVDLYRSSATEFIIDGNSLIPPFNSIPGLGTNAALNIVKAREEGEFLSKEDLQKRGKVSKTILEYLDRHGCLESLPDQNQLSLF
Sequence of ATP-dependent 6-phosphofructokinase (Trypanosoma brucei brucei) (O15648 whole entry, looked up): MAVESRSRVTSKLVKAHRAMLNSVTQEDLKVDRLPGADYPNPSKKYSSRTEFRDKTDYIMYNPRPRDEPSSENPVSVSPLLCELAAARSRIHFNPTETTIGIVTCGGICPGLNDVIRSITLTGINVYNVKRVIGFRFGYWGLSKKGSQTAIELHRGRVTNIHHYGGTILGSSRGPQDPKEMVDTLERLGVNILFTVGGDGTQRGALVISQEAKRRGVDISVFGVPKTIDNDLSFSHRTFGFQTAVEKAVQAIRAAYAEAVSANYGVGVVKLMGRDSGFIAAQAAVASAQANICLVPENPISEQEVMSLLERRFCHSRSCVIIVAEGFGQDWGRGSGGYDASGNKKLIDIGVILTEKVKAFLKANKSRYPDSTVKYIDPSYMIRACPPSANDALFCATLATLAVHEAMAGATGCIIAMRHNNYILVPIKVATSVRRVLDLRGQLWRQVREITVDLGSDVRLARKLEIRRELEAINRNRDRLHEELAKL
Sequence of Ubiquitin carboxyl-terminal hydrolase 2 (Homo sapiens) (O75604 whole entry, looked up): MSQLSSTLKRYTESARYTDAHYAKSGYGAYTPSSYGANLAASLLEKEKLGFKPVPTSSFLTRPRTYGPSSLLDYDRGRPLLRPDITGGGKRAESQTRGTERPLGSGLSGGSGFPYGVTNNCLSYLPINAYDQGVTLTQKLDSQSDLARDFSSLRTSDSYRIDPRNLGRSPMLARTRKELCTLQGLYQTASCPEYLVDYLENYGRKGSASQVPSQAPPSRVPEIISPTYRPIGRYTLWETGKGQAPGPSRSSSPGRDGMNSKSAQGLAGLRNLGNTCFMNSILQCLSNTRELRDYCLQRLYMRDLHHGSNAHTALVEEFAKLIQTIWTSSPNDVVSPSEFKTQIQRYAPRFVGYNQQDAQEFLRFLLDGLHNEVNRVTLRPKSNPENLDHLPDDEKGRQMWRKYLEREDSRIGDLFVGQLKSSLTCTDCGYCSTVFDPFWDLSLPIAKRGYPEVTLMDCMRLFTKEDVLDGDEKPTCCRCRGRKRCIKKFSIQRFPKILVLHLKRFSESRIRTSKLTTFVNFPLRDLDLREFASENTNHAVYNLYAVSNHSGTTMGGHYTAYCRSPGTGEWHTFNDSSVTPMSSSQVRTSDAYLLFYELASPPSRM

Turning to `CCCCCCCCCCCCCCCCCC(=O)NCC(COP(=O)([O-])OCC[N+](C)(C)C)OCC` (stereo not drawn), the Potency in test [1] was 1.12 µM (active). Further, the Potency entry in [2], in test [4], in test [5] and in [6] was “inactive” in each case. In addition, the compound was called inactive in [3].
As for `O=c1[nH]c2ccccc2n1CCCN1CCN(C(c2ccccc2)c2ccccc2)CC1`, the Potency result in test [1], in test [5] and in test [6] was “inactive” throughout.
As to `CCN(CC)c1ncnc2c1ncn2[C@@H]1O[C@H](COP(=O)(O)OP(=O)(O)C(Br)(Br)P(=O)(O)O)[C@@H](O)[C@H]1O`, the Potency entry in test [7], in test [2], in test [8] and in test [4] was “inactive” each time. Moreover, the result in test [9] and in [3] was inactive.
As for `C#CCN1C(C)=C(C(=O)OC)C(c2cccc([N+](=O)[O-])c2)C(C(=O)OCC)=C1C` (stereo not drawn), the Potency result in [7], in test [2], in test [8] and in [4] was “inactive” in each case. Besides, the result in test [3] was inactive. Moreover, the Potency was 8.28 µM (active) in test [5] and 11.7 µM (active) in test [6].
With `CCCCCCCCCCCCCCCCCCNC(=O)OCC(COP(=O)([O-])OCC[n+]1ccsc1)OC` (stereo not drawn), the Potency entry in [7], in test [8], in test [5] and in [6] was “inactive” each time. Further, the compound was called inactive in test [10], in test [9] and in test [3].
`CC1OC1P(=O)(O)O` (stereo not drawn): the Potency result in [7], in test [2] and in [8] was “inactive” throughout. Moreover, the compound was classed as inactive in test [9] and in test [3].
Turning to `N#C/C(=C\c1ccc(O)c(O)c1)C(=O)NCc1ccccc1`, the Potency in test [1] was 8.91 µM (active); in test [4] it was 13.5 µM (active). Moreover, the Potency result in test [2], in [8] and in [5] was “inactive” in each case. In addition, the call in test [10] and in test [3] was inactive.
As for `Cn1cc(C2=C(c3ccc(Cl)cc3Cl)C(=O)NC2=O)c2ccccc21`, the Potency entry in test [7], in test [8], in test [4], in test [5] and in [6] was “inactive” each time. For the same compound, the call in test [10] and in test [3] was inactive.
In the case of `CC(C)CC(NP(=O)(O)O[C@@H]1O[C@@H](C)[C@H](O)[C@@H](O)[C@H]1O)C(=O)NC(Cc1c[nH]c2ccccc12)C(=O)O` (stereo partly drawn), the Potency result in test [7], in test [2] and in test [8] was “inactive” each time. Also, the call in test [9] and in test [3] was inactive.
`Nc1nc(Cl)nc2c1ncn2[C@@H]1O[C@H](CO)[C@@H](O)[C@H]1O`: the Potency entry in [7], in [2], in test [8] and in test [4] was “inactive” each time. Moreover, the compound was called inactive in test [10] and in test [3].
Regarding `CCCCCC(O)c1cccc(OCc2ccc3ccccc3n2)c1` (stereo not drawn), the Potency entry in test [7], in [2], in test [8] and in test [6] was “inactive” each time. Also, the compound was called inactive in [10] and in [3].
On to `CN[C@H](CC(C)C)C(=O)N[C@H]1C(=O)N[C@@H](CC(N)=O)C(=O)N[C@H]2C(=O)N[C@H]3C(=O)N[C@H](C(=O)N[C@H](C(=O)O)c4cc(O)cc(O)c4-c4cc3ccc4O)[C@H](O)c3ccc(c(Cl)c3)Oc3cc2cc(c3O[C@@H]2O[C@H](CO)[C@@H](O)[C@H](O)[C@H]2O[C@H]2C[C@](C)(N)[C@H](O)[C@H](C)O2)Oc2ccc(cc2Cl)[C@H]1O`, for which the Potency result in test [1], in test [5] and in test [6] was “inactive” each time.
Regarding `O=C(Nc1ccccc1)c1cc([N+](=O)[O-])ccc1Cl`, the Potency entry in test [1], in test [2], in [8] and in test [4] was “inactive” throughout. The result in test [10] and in [3] was inactive.
On to `CNC(=O)[C@H]1O[C@@H](n2cnc3c(NCc4ccc(N)cc4)ncnc32)[C@H](O)[C@@H]1O`, for which the Potency entry in [7], in [2], in test [8] and in test [4] was “inactive” in each case. Moreover, the outcome in test [10] and in test [3] was inactive.
In the case of `OC[C@H]1O[C@@H](n2cnc3c(NC4CCCC4)ncnc32)[C@H](O)[C@@H]1O`, the Potency result in test [7], in [2] and in [8] was “inactive” in each case. For the same compound, in test [3], the outcome was inactive.
Take `Nc1nc(Cl)nc2c1ncn2[C@@H]1O[C@H](COP(=O)(O)OP(=O)(O)OP(=O)(O)O)[C@@H](O)[C@H]1O`: the Potency entry in test [7], in test [2] and in test [8] was “inactive” throughout. Further, the outcome in [3] was inactive.
`N#C/C(=C\c1c[nH]c2ccccc12)C(=O)c1ccc(O)c(O)c1`: the Potency entry in test [1], in test [2], in [5] and in test [6] was “inactive” throughout. The call in [10] and in test [3] was inactive.
For `Brc1c(Br)c(Br)c2n[nH]nc2c1Br`, the Potency result in [7], in [2], in test [8], in test [5] and in [6] was “inactive” each time. The compound was classed as inactive in [10] and in [3].
As to `CN1CC(=O)N/C1=N/C(=O)Nc1cccc(Cl)c1`, the Potency result in test [7], in test [2], in [8] and in test [4] was “inactive” in each case. The outcome in [9] and in test [3] was inactive.
On to `CCCCCCCC/C=C\CCCCCCCC(=O)NCCO`, for which the Potency entry in [7], in [2], in test [8] and in test [4] was “inactive” throughout. For the same compound, the call in test [9] and in test [3] was inactive. The Potency in test [5] was 2.94 µM (active); in test [6], 2.62 µM (active).
`C[C@@H](NC(=O)/C(C#N)=C/c1ccc(O)c(O)c1)c1ccccc1`: the Potency result in [7], in test [2] and in test [8] was “inactive” each time. In addition, in test [3], the compound was classed as inactive.
On to `O=C(/C=C/c1ccc(O)c(O)c1)OCCc1ccccc1`, for which the Potency in [7] was 3.29 µM (active). In addition, the Potency entry in test [2] and in test [8] was “inactive” each time. Moreover, the outcome in [3] was inactive.
For `CCCCCCCCCCCCCCCC(=O)OC(CC(=O)O)C[N+](C)(C)C` (stereo not drawn), the Potency entry in test [7], in test [2], in test [8], in [4], in test [5] and in [6] was “inactive” in each case. For the same compound, the call in test [3] was inactive.
As to `C=C/C(C)=C/[C@@]1(C)SC(=O)C(C)=C1O`, the Potency entry in [1], in test [5] and in test [6] was “inactive” in each case.
Turning to `COc1cc(OC)c(/C=C2/C(=O)Nc3ccccc32)c(OC)c1`, the Potency entry in test [7], in [2], in test [8], in test [5] and in test [6] was “inactive” each time. Moreover, the compound was classed as inactive in [10] and in test [3].
Take `NC(=O)C1=CN(C2OC(COP(=O)(O)OP(=O)(O)OC[C@H]3O[C@@H](n4cnc5c(N)ncnc54)[C@H](OP(=O)(O)O)[C@@H]3O)C(O)C2O)C=CC1` (stereo partly drawn): the Potency entry in test [7], in test [2], in [8] and in test [4] was “inactive” in each case. Further, the outcome in test [10] and in [3] was inactive.
Regarding `CC(C)(C)NCC(O)COc1nsnc1N1CCOCC1` (stereo not drawn), the Potency result in test [1] was “inactive”.
With `N.N.O=C(O)C1(C(=O)O)CCC1.[Pt]`, in test [1], the Potency entry is “inactive”.
